# Experimental data reported in PubChem BioAssay (NCATS).
# Results filed as inconclusive are left out. Values without a mark were called inactive. Activity calls are given as the source filed them. Calls come from the whole dose curve; as a rule, active = well fitted inhibition curve with a large enough effect in the signal ratio, with a control signal flat (not every such curve was filed as active); inconclusive = small, poorly fitted or top-dose-only effect, or effect the other way, or a change in a side signal; inactive = flat fitted curve, though single readings scatter; the % refers to the signal ratio.
# Biological target: Glucocorticoid receptor (Homo sapiens) (UniProt P04150)
# Assay: qHTS assay for small molecule antagonists of glucocorticoid receptor signaling (AID 588533);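 note: cells stimulated with 2 nM dexamethasone as agonist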
# Conditions: HeLa MMTV-bla, GRE beta-lactamase ratio, antagonist mode, 18 h; series mostly up to 76.8 µM; activity change, negative = inhibition: at the top concentration
# In short: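 Antagonist-mode qHTS: compound titrations added to GRE-bla HeLa cells, then dexamethasone 2 nM final; 18 h, 37 C. CCF4 FRET fluorescence normalized to dexamethasone and DMSO; IC50 from Hill fit.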
# % is set by controls: 0 for no effect and ±100 for the full control effect.
# Glucocorticoid receptor (Homo sapiens), sequence (P04150 whole entry, looked up): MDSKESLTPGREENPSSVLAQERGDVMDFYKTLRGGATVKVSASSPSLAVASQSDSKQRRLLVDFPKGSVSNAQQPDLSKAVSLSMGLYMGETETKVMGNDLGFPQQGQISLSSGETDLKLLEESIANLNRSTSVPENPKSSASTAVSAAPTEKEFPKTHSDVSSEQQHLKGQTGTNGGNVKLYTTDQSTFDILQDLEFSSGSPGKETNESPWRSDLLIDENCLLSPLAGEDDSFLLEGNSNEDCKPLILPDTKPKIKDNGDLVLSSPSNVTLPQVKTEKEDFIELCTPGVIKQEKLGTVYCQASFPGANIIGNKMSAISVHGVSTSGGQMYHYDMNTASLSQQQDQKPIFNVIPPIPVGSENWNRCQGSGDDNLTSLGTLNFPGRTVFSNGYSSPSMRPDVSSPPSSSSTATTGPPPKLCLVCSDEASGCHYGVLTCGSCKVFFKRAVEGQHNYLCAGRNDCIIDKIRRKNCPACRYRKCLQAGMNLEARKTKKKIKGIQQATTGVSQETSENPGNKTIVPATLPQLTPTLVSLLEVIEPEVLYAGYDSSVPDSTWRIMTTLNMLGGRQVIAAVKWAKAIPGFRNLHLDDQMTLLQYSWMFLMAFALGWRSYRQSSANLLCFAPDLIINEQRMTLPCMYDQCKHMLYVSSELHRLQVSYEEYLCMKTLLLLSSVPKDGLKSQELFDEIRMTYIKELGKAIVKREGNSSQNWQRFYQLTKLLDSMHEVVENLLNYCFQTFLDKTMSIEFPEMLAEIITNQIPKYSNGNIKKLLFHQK
Compound,Potency,"activity change, negative = inhibition [%]"
C/C(=N\NC(=O)Nc1cc(F)cc(F)c1)c1ncccc1C(=O)O,inactive,–
CCCC1COC(Cn2cncn2)(c2ccc(Cl)cc2Cl)O1 (stereo not drawn),inactive,–
O=S(=O)(c1ccc(O)cc1)c1ccc(O)cc1,–,12.7
CCOP(=O)(O)C(N)=O,–,-4.86
CCOc1nc(NC)nc(NC(=O)NS(=O)(=O)c2ccccc2C(=O)OC)n1,–,12.3
COc1ccc(O)c(C(C)(C)C)c1,–,-13
CCOP(=S)(OCC)SCC(=O)NC(C)C,–,0.0837
NS(=O)(=O)C(F)(F)C(F)(F)C(F)(F)C(F)(F)C(F)(F)C(F)(F)C(F)(F)C(F)(F)F,–,2.8
Clc1ccc([C@]2(Cn3cncn3)C[C@@H](Br)CO2)c(Cl)c1,inactive,–
CCOP(=O)(SC(C)CC)SC(C)CC (stereo not drawn),–,6.67
CNC(=O)Oc1cccc2c1OC(C)(C)C2O (stereo not drawn),–,-3
C/C(=N\C(N)=O)N(C)Cc1ccc(Cl)nc1,–,5.7
C=CCC1=C(C)[C@@H](OC(=O)[C@@H]2[C@@H](C=C(C)C)C2(C)C)CC1=O,–,29.9
Cc1ccccc1C(=O)Nc1cccc(OC(C)C)c1,–,16.7
Nc1ccc([N+](=O)[O-])cc1Cl,–,-10.9
CCCCC(CC)C(=O)Cl (stereo not drawn),–,8.79
CCNc1nc(NC(C)(C)C)nc(SC)n1,–,8.3
CCOP(=O)(OCC)SCSCC,–,9.38
CCOP(=O)(OCC)SCSC(C)(C)C,–,7.5
CNC(=O)Oc1ccc(N(C)C)c(C)c1,–,9.7
COC(=O)c1ccccc1CS(=O)(=O)NC(=O)Nc1nc(OC)cc(OC)n1,–,-5.51
Cc1cc(Cl)ccc1OCC(=O)O,–,10.4
CCOP(=S)(OCC)Oc1cnc2ccccc2n1,–,-6.13
